High-throughput results (PubChem BioAssay)
GDH-TPI counter-1 = inhibits GDH-TPI coupling enzymes, artifact for Mtb FBA screen | GDH-TPI coupled enzyme counterscreen, NADH absorbance | inhibition, % at 4.8 µM | 360,000 tested, 1.2% active | AID 588335; in the data active = inhibition above about 30%
DUSP3 inh = DUSP3 (human) phosphatase inhibition; inhibition, % at 13.3 µM; AID 1654; P51452; recombinant VHR phosphatase, pNPP absorbance; 290,000 tested, 0.52% active; in the data active = inhibition above about 50%
Target sequence (P51452 whole entry, looked up): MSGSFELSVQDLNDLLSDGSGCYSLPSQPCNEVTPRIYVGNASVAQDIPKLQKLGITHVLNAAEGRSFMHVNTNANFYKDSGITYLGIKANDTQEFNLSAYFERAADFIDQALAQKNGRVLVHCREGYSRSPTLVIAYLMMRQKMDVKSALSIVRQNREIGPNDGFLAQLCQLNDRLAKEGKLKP
SARS 3CLpro inh = SARS-CoV 3CLpro protease inhibition; 290,000 tested, 0.14% active; recombinant SARS-CoV 3CLpro, quenched FRET peptide cleavage; inhibition, % at 6 µM; in the data active = inhibition above about 12%
Mtb FBA inh = Mtb fructose-bisphosphate aldolase inhibition; AID 588726; 360,000 tested, 2.3% active; inhibition, % at 1 µM; purified M. tuberculosis FBA, fluorescence read-out; P9WQA3
Target sequence (P9WQA3 whole entry, looked up): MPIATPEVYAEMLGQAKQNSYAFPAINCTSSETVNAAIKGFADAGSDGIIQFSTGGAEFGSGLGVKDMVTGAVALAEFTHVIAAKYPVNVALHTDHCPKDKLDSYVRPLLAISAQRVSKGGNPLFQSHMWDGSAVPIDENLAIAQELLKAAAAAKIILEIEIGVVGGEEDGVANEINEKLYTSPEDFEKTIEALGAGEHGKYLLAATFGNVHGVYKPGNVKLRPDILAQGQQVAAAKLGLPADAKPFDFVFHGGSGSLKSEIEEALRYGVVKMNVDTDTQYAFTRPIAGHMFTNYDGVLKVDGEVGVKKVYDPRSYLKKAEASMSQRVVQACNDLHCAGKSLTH
CCHFV vOTU inh = blocks the CCHF virus ovarian tumor domain protease | CCHFV vOTU protease, Pep-AMC fluorescence | inhibition, % at 11.5 µM | 370,000 tested, 0.55% active | AID 651958; in the data active = inhibition above about 30%
RecA intein inh = blocks M. tuberculosis RecA intein splicing; P9WHJ3; inhibition, % (no concentration beside the values); 290,000 tested, 0.75% active; cell-free RecA intein splicing, fluorescence; in the data active = inhibition above about 30%
Mtb FBA inh conf = confirmation of M. tuberculosis fructose-bisphosphate aldolase inhibitors. shares compounds with Mtb FBA inh. 5,600 tested, 78% active. purified M. tuberculosis FBA, fluorescence read-out. AID 651616. inhibition, % at 1 µM
GDH-TPI counter-2 = counter-screen for M. tuberculosis FBA inhibitors: GDH-TPI coupled enzyme inhibition | shares compounds with Mtb FBA inh | GDH-TPI coupled enzyme counterscreen, fluorescence | inhibition, % at 1 µM | 5,600 tested, 81% active | AID 652141; in the data active = inhibition above about 10%
GDH-TPI DR = inhibits GDH-TPI coupling enzymes in dose response. 170 tested, 79% active. shares compounds with Mtb FBA inh. GDH-TPI coupled enzyme assay, fluorescence, artifact counterscreen. AID 652145. IC50, µM; call rule not given here
Large screens that a line does not name were inactive (follow-up assays come after a bar, where shown). An excerpt weighted towards active compounds, which were near 4.7% of everything screened. Rule as the data show it, unless noted: active = inhibition above about 27%; inactive = the rest.

COc1ccc(S(=O)(=O)Nc2cc3c4c(c2)CCC(=O)N4CCC3)cc1C	none (no result: DUSP3 inh, SARS 3CLpro inh)
CCC1(C)Cc2c(sc3[nH]c(=O)[nH]c(=O)c23)CS1 (configuration not stated)	Mtb FBA inh 80 | Mtb FBA inh conf 72 | GDH-TPI counter-2 61
COc1ccc2c(CN3CCCCC3)cc(=O)oc2c1	Mtb FBA inh 44 (no result: GDH-TPI counter-1, DUSP3 inh, SARS 3CLpro inh, RecA intein inh) | Mtb FBA inh conf inactive | GDH-TPI counter-2 inactive
Cc1ncc(CO)c(/C=N/NC(=O)c2ccoc2C)c1O	Mtb FBA inh 33.2 (no result: DUSP3 inh, SARS 3CLpro inh, RecA intein inh) | Mtb FBA inh conf inactive | GDH-TPI counter-2 inactive
CCC1OC2(C)OC(=N)C1(C#N)C(C#N)(C#N)C2c1ccccc1 (configuration not stated)	Mtb FBA inh 56 | Mtb FBA inh conf inactive | GDH-TPI counter-2 inactive | GDH-TPI DR 3.3
Cc1nnc(SCC(=O)c2c(N)n(C3CC3)c(=O)[nH]c2=O)n1-c1ccccc1	none (no result: DUSP3 inh, SARS 3CLpro inh, RecA intein inh)
O=C(CCS(=O)(=O)c1ccccc1)Nc1ccc(F)cc1Cl	none (no result: GDH-TPI counter-1, DUSP3 inh, SARS 3CLpro inh, Mtb FBA inh, RecA intein inh)
Cc1nn(-c2cccc(Cl)c2)c2nc(-c3ccco3)cc(C(=O)O)c12	none
Cc1cc(=O)oc2cc(NC(=O)c3cccc(S(=O)(=O)N(C)C)c3)ccc12	none
CC(C)c1ccc(NC(=S)N2CCN(C)CC2)cc1	Mtb FBA inh 32.1 | Mtb FBA inh conf inactive | GDH-TPI counter-2 inactive
O=C(N/N=C\c1cn[nH]c1-c1ccccc1)c1ccc([N+](=O)[O-])cc1	none
COc1ccccc1C1CC(c2ccc(NS(C)(=O)=O)cc2)=NN1S(=O)(=O)c1ccccc1 (configuration not stated)	none
CC1(C)Cc2c(C#N)c(NCCc3ccccc3)nc(-c3ccco3)c2CO1	Mtb FBA inh 35.2 | Mtb FBA inh conf 170.7 | GDH-TPI counter-2 135.2
CCOC(=O)N1CCN(C(=O)Nc2cccc3ccccc23)CC1	Mtb FBA inh 31 | Mtb FBA inh conf 170 | GDH-TPI counter-2 156
C=CCNc1ncnc2c1[nH]c1ccc(C)cc12	Mtb FBA inh 42.4 | Mtb FBA inh conf 65.9 | GDH-TPI counter-2 51.6
Cc1cc(=O)oc2cc(NC(=O)c3cccc(S(C)(=O)=O)c3)ccc12	Mtb FBA inh 33.6 | Mtb FBA inh conf 78.6 | GDH-TPI counter-2 61.6
CCCCc1cc(=O)oc2cc(OCC(=O)N3CCOCC3)ccc12	Mtb FBA inh 29.6 | Mtb FBA inh conf 138.7 | GDH-TPI counter-2 100.9
NC(=O)NN=C1CCC(O)CC1CC(=O)O (configuration not stated)	none (no result: GDH-TPI counter-1, DUSP3 inh, SARS 3CLpro inh, Mtb FBA inh, RecA intein inh)
O=c1oc(CCO)cc2ccc(C#Cc3ccsc3)cc12	Mtb FBA inh 45 (no result: DUSP3 inh, SARS 3CLpro inh, RecA intein inh) | Mtb FBA inh conf 82 | GDH-TPI counter-2 52
COc1ccc(N2C(=O)c3ccccc3NC2c2ccc(NC(C)=O)cc2)c(OC)c1 (configuration not stated)	Mtb FBA inh 42 | Mtb FBA inh conf 91 | GDH-TPI counter-2 64
COCc1cc(N2CCN(C(=O)OC(C)(C)C)C[C@@H]2C)ccc1N1CC[C@@H](O)C1	none (no result: GDH-TPI counter-1, DUSP3 inh, SARS 3CLpro inh, Mtb FBA inh, RecA intein inh)
COCCCn1c(=O)c2ccccc2n(CC(=O)NCCC2=CCCCC2)c1=O	none
Cc1ccc(NC(=O)CSCC(=O)Nc2cccc3ncccc23)cc1	none (no result: DUSP3 inh, SARS 3CLpro inh)
CC1(C(=O)Nc2ccc(Cl)c(Cl)c2)CCN1Cc1ccccc1OC(F)F (configuration not stated)	none (no result: DUSP3 inh, SARS 3CLpro inh, RecA intein inh)
O=c1oc(CCCO)cc2ccc(C#Cc3cccnc3)cc12	Mtb FBA inh 53 (no result: DUSP3 inh, SARS 3CLpro inh, RecA intein inh) | Mtb FBA inh conf 45 | GDH-TPI counter-2 37
CCC(Oc1ccccc1)C(=O)Nc1ccc(-c2nnc(-c3ccco3)o2)cc1 (configuration not stated)	Mtb FBA inh 43 (no result: RecA intein inh) | Mtb FBA inh conf inactive | GDH-TPI counter-2 inactive
O=C(Cc1ccccc1[N+](=O)[O-])NCCCN1CCOCC1	none
CCc1c(C)c2ccc(OCC(=O)OC)cc2oc1=O	Mtb FBA inh 69.9 | Mtb FBA inh conf 60.7 | GDH-TPI counter-2 48.5
Cc1ccc(C)c2nc(N3CCCC3)c(C#N)cc12	Mtb FBA inh 33.1 (no result: RecA intein inh) | Mtb FBA inh conf 173.3 | GDH-TPI counter-2 146.4
Cc1ccc(COC(=O)c2nn(-c3ccccc3)nc2N)cc1	Mtb FBA inh 85.6 | Mtb FBA inh conf inactive | GDH-TPI counter-2 inactive
CCc1cc(=O)oc2cc(C)cc(OC(C)C(=O)NCc3ccncc3)c12 (configuration not stated)	Mtb FBA inh 84 | Mtb FBA inh conf inactive | GDH-TPI counter-2 inactive
CC(C(=O)Nc1ccc(S(=O)(=O)N2CCCCC2)cc1)N1CCN(c2ccccn2)CC1 (configuration not stated)	none (no result: GDH-TPI counter-1, Mtb FBA inh, CCHFV vOTU inh)
N=c1oc2cc(O)ccc2cc1C(=O)Nc1ccc(Br)cc1	Mtb FBA inh 73.0 | Mtb FBA inh conf inactive | GDH-TPI counter-2 15.4
COCc1cc(=O)n2[nH]c(-c3ccccc3)cc2n1	Mtb FBA inh 33.0 | Mtb FBA inh conf active | GDH-TPI counter-2 active
Cc1nn2c3ccccc3n(CCN3CCCCC3)c2nc1=O	Mtb FBA inh 32.2 | Mtb FBA inh conf 154.2 | GDH-TPI counter-2 102.2
CS(=O)(=O)c1cccc(C(=O)Nc2ccccc2Cc2ccccc2)c1	Mtb FBA inh 57.8 | Mtb FBA inh conf 48.5 | GDH-TPI counter-2 inactive
Cc1cccc2c1-c1sc(C(=O)N3CCc4ccccc4C3)cc1CO2	Mtb FBA inh 41 | Mtb FBA inh conf 59 | GDH-TPI counter-2 41
COc1ccc(/C=C/CN2CCC(C(=O)NC(c3ccc(F)cc3)c3ccc4ccccc4n3)CC2)cc1 (configuration not stated)	none (no result: DUSP3 inh, SARS 3CLpro inh, RecA intein inh)
CCC(=O)Oc1ccc2c(C)cc(=O)oc2c1C	Mtb FBA inh 39.3 | Mtb FBA inh conf 93.6 | GDH-TPI counter-2 95.0
COCC(CN1CCN(C2=NS(=O)(=O)c3ccccc32)CC1)OC(=O)c1ccc(OC)cc1 (configuration not stated)	none
CCS(=O)(=O)Nc1cccc(-c2nc3cccnc3s2)c1	none
COc1ccc(CC(=O)Nc2ccc(-c3cn4ccccc4n3)cc2)cc1	Mtb FBA inh 65.5 | Mtb FBA inh conf active | GDH-TPI counter-2 active
O=C1NC(=O)c2cc(NC(=O)C3CCCCC3)ccc21	Mtb FBA inh 44 | Mtb FBA inh conf 132 | GDH-TPI counter-2 88
Cc1cccc(/C=N/NC(=O)c2cc(C3CC3)nc3ccccc23)n1	none
C[C@H]1CN(C(=O)OC(C)(C)C)CCN1c1ccc(Br)c(C#N)c1	none (no result: GDH-TPI counter-1, DUSP3 inh, SARS 3CLpro inh, Mtb FBA inh, RecA intein inh)
